Measurements as given in PubChem BioAssay (Tox21).
Results filed as inconclusive are left out. A number with no mark means an inactive call. The call rests on the fitted dose curve.

Assay: qHTS assay to identify small molecule agonists of the endoplasmic reticulum stress response signaling pathway - cell viability counter screen (AID 1159517); further: nearly all actives have a fitted effect of over 50% in size
Settings: ESRE-bla HeLa viability, CellTiter-Glo luminescence, 5 h; series mostly up to 61 µM; activity change, negative = cytotoxicity: at the top concentration
Excerpt: U.S. Tox21 Program National Center for Advancing Translational Sciences [NCATS] NIH Chemical Genomics Center [NCGC] U.S. Environmental Protection Agency [EPA] National Institutes of Environmental Health Sciences [NIEHS] National Toxicology Program [NTP] U.S. Food and Drug Administration [FDA] Tox21 Assay Overview: Endoplasmic Reticulum (ER) plays an important role in cellular signaling, protein folding/maturation, stress response, lipid biosynthesis, calcium storage and release etc. Under stress conditions, proteins in ER misfold or unfold, and leading to the expression of ER stress responsive genes. ER stress has been associated with a variety of pathophysiological conditions such as cancer, inflammation, neurodegenerative diseases, diabetes, ischemic heart disease etc. To identify the compounds that induce ER stress response, an ER stress reporter cell line, CellSensor ESRE-bla HeLa (Life Technologies, Carlsbad, CA) containing a beta-lactamase reporter gene under control of the Endoplasmic reticulum Stress Response Element (ESRE) was used to screen Tox21 10K compound library. The cytotoxicity of the Tox21 compound library against the ESRE-bla HeLa cell line was tested in parallel by measuring cell viability using the CellTiter-Glo assay in the same wells.
Tox21 Assay Protocol Summary: ESRE-bla HeLa cells were dispensed at 1,500 cells/6 uL of assay medium per well into black wall/clear-bottom 1536-well plates using a Multidrop Combi (ThermoFisher Scientific, Waltham, MA) dispenser. After the assay plates were incubated at 37 C and 5% CO2 for an overnight, 23 nL of compounds dissolved in DMSO, positive controls or DMSO only was transferred to the assay plate by a Pintool station (Kalypsys, San Diego, CA). The assay plates were incubated at 37 C and 5% CO2 for 5 hr. One uL of LiveBLAzer B/G FRET substrate (Life Technologies) was added using a FRD (Flying Reagent Dispenser, Aurora Discovery, San Diego, CA) and the plates were incubated at room temperature for 2 hr. Fluorescence intensity (405 nm excitation, 460 nm and 530 nm emissions) was measured using an Envision plate reader (PerkinElmer, Shelton, CT). For cytotoxicity, 4 ul/well of CellTiter-Glo reagent was added into the assay plates using an FRD. After 30 min incubation at room temperature, the luminescence intensity was measured using a ViewLux plate reader (PerkinElmer).
On the % scale 0 is the no-effect control and ±100 the full control effect.

| SMILES | activity change, negative = cytotoxicity |
| --- | --- |
| CCCCc1nc(Cl)c(CO)n1Cc1ccc(-c2ccccc2-c2nn[nH]n2)cc1 | 3.68% |
| CCCC(=O)O[C@]1(C(=O)CC)CC[C@H]2[C@@H]3CCC4=CC(=O)CC[C@]4(C)[C@H]3[C@@H](O)C[C@@]21C | 3.27% |
| CCN[C@@H]1C[C@H](N)[C@@H](OC2OC(CN)=CCC2N)[C@H](O)[C@H]1O[C@H]1OC[C@](C)(O)[C@H](NC)[C@H]1O (stereo not given in full) | -1.46% [at 0.628 µM] |
| CC(N)C12CC3CC(CC(C3)C1)C2 (stereo not given) | 12.6% |
| C=CN1CCCCCC1=O | -5.85% |
| C=CCCCCCCCCC(=O)OCC | 8.08% |
| C[N+](C)(CCOc1ccccc1)Cc1cccs1 | -21.3% |
| CCCCCCCCCCCCCCC(=O)O | -7.21% [at 78.8 µM] |
| Cc1nc2ccc(CN(C)c3ccc(C(=O)N[C@@H](CCC(=O)O)C(=O)O)s3)cc2c(=O)[nH]1 | -23.5% |
| C=C(C)C(=O)OCCOCCOCCOCCOC(=O)C(=C)C | 2.08% |
| CCCOC(=O)CC | -29% |
| CCCCCCCCCCCCCCCCCCO | 1.04% |
| CCCCCCCCCC[N+](C)(C)[O-] | 6.66% |
| CC(C)CC(C)(N)C#N (stereo not given) | 8.71% [at 78.8 µM] |
| Cc1ccc(-c2ncc(Cl)cc2-c2ccc(S(C)(=O)=O)cc2)cn1 | -21.1% |
| C=CC(C)(CCC=C(C)C)OC(=O)CC (stereo not given) | -11.7% |
| CC(=O)O[C@@]12CO[C@@H]1C[C@H](O)[C@@]1(C)C(=O)[C@H](O)C3=C(C)[C@@H](OC(=O)[C@H](O)[C@@H](NC(=O)OC(C)(C)C)c4ccccc4)C[C@@](O)([C@@H](OC(=O)c4ccccc4)[C@H]21)C3(C)C | 27.8% |
| CCCCCC(C)N (stereo not given) | 7.52% |
| CC(C)(C#N)Nc1nc(Cl)nc(NC2CC2)n1 | 18.1% |
| CC(=O)N[C@H]1[C@H]([C@H](O)[C@H](O)CO)OC(C(=O)O)=C[C@@H]1N=C(N)N | 11.2% |

| SMILES | activity change, negative = cytotoxicity |
| --- | --- |
| CCOC(=O)C1=NOC(c2ccccc2)(c2ccccc2)C1 | 0.418% |
| COc1cc(C(=O)OC(COCCC(C)C)CN2CCOCC2)cc(OC)c1OC (stereo not given) | 10.7% |
| CC(C#N)(CCC(=O)O)N=NC(C)(C#N)CCC(=O)O (stereo not given) | 13.4% |
| CN(C)C(=O)Oc1ccc[n+](C)c1 | -11.4% |
| C[N+](C)(C)CCCCCCCCCC[N+](C)(C)C | -0.0614% |
| O=C(O)CCSCCC(=O)O | 0.256% |
| C[C@@H]1C[C@H]2[C@@H]3C[C@H](F)C4=CC(=O)C(Cl)=C[C@]4(C)[C@@]3(F)[C@@H](O)C[C@]2(C)[C@@]1(O)C(=O)CO | 1.6% |
| CCO[Si](OCC)(OCC)c1ccccc1 | -6.63% |
| C=C[Si](OC(C)=O)(OC(C)=O)OC(C)=O | 1.76% |
| CCCCCC(=O)OCCc1ccccc1 | -1.53% |
| CCCCOCCOC(=O)COc1cc(Cl)c(Cl)cc1Cl | -3.84% |
| CC(=O)c1ccccc1[N+](=O)[O-] | 11.5% |
| COC(=O)C1=C(C)NC(C)=C(C(=O)OC(C)C)C1c1cccc2nonc12 (stereo not given) | -32.9% |
| CCOC(=O)c1cnc2c(cnn2CC)c1NN=C(C)C | -0.0107% |
| O=C1NC(=O)C2CC=CCC12 (stereo not given) | 1.68% |
| NC(N)=NCCN1CCCCCCC1 | -3.02% [at 0.628 µM] |
| CN1C(C)(C)CC(O)CC1(C)C | 10.2% |
| COc1cc(C(=O)NCc2ccc(OCCN(C)C)cc2)cc(OC)c1OC | -5.29% |
| CCCCN(CCC(=O)OCC)C(C)=O | 10.2% |
| C1CCC2(CCCCO2)OC1 | -0.999% |
